Experimental data taken from PubChem BioAssay (NCI).
About 79,000 compounds went through this panel and 15% of them were active in at least one assay; those are over-represented in the sample as a whole. Unmarked numbers belong to inactive results. Rule as the data show it: active = growth inhibition above about 70%; inactive = the rest.

Experiment: NCI Yeast Anticancer Drug Screen. Data for the sgs1 mgt1 strain (AID 161);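 also: 0% = growth of cultures given vehicle only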
Details: S. cerevisiae sgs1 mgt1 strain, at 50.0 µM, stronger effect = higher value
Method in brief: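 Test agents were incubated with a DNA-repair-mutant yeast strain. Growth was then read and compared against vehicle-treated controls.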

| SMILES | growth inhibition [%] |
| --- | --- |
| CCN(CC)CC(C)(C)C=O | 20.8 |
| COC(=O)/C(=C/c1ccc(OC)cc1)C(C(=O)O)=C1CCCCC1 | 7.35 |
| CN(C)S(=O)(=O)c1ccc(CCc2ccc(S(=O)(=O)N(C)C)cc2)cc1 | -12.7 |
| COC(=O)/C(C#N)=C(\C)CC(C)C | -20.1 |
| Nc1ccc2nc(-c3ccccc3)[nH]c2c1 | -13.3 |
| O=C(CN1C(=O)CC(NC(=O)OCc2ccccc2)C1=O)NCC(=O)Oc1ccc([N+](=O)[O-])cc1 (stereo not drawn) | 26.9 |
| CCn1c(C)[n+](CCCOS(=O)(=O)[O-])c2ccccc21 | -14.4 |
| CCCCCCCSc1nc2ccc(N=Cc3ccccc3O)cc2s1 | -16.9 |
| CC1=C(CCC(C)CO)OC2CC3C4CC=C5CC(O)CCC5(C)C4CCC3(C)C12 (stereo not drawn) | 43.4 |
| COc1ccc(Cl)cc1NC(=O)Oc1ccccc1C(N)=O | 24.6 |
| COC(=O)C(=O)[C@@H](O)[C@H](O)[C@@H](O)CO | 25 |
| O=C1C2CCCC2C1(c1ccccc1)c1ccccc1 (stereo not drawn) | 64.2 |
| C=C1C(=O)OC2CC(C)C3CC(OCCCl)OC(OCCCl)C3(C)CC12 (stereo not drawn) | -3.05 |
| CCC(O)C1CCCCC1O (stereo not drawn) | -3.8 |
| c1ccc(-c2nnc3nn4c(-c5ccccc5)cnnc4c3c2-c2ccccc2)cc1 | -14.8 |
| CCCCc1[nH]nc(-c2n[nH]c(CCCC)c2C)c1C | 28.5 |
| Cc1ccc(S(=O)(=O)OC(c2ccccc2)c2ccccc2)cc1 | -0.4 |
| S=C1NC=CC(S)N1 (stereo not drawn) | 6.6 |
| COc1cc(OC)c(NC(=O)C(Cl)(Cl)Cl)cc1Cl | 5.9 |
| CC(=O)OCC1OC(OC(C)=O)C(NC(=S)N(C)N=O)C(OC(C)=O)C1OC(C)=O (stereo not drawn) | -16.9 |
| CCOC1=C/C(=N\NC(N)=O)CCC1 | -1.1 |
| COc1cc2c(c(C3(O)C(=O)N(C)c4ccccc43)c1OC)OCO2 (stereo not drawn) | 12.8 |
| C=C(Cl)C(C)(Cl)CCC(Cl)C(C)(C)Cl (stereo not drawn) | 29.6 |

Experiment: NCI Yeast Anticancer Drug Screen. Data for the cln2 rad14 strain (AID 165);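 also: 0% = growth equal to vehicle treated cultures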
Details: S. cerevisiae cln2 rad14 strain, at 50.0 µM, stronger effect = higher value
Method in brief: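 The screen exposed genetically defined yeast (cln2 rad14) to test compounds and scored growth inhibition relative to vehicle-treated controls.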

| SMILES | growth inhibition [%] |
| --- | --- |
| CC(=O)Oc1ccc[nH]c1=O | 24.6 |
| Nc1nc(N)c(CCCCc2ccc([N+](=O)[O-])cc2)c(N)n1 | -9.95 |
| O=[N+]([O-])c1ccc(C(O)C(c2ccccc2)S(=O)(=O)N2CCCCC2)cc1 (stereo not drawn) | -31.9 |
| CC1CC(=O)Nc2ncnc(N)c21 (stereo not drawn) | -4.7 |
| CCC(=O)NCCc1ccccc1 | -13.1 |
| Cc1nc2ccccc2nc1CC(=N)c1ccccc1 | 5.1 |
| COc1ccc(C2C(Cl)C(=O)N2NC(=O)c2ccc(NC(C)=O)cc2)cc1 (stereo not drawn) | -9.35 |
| CC1CCC2C1(C)CCC1C2(C)CCC2(C)C3CC(C)(C)CCC3(C)CCC12C (stereo not drawn) | 1.6 |
| Cc1cccc(NS(=O)(=O)c2ccc3c(c2)OCCOCCOCCOCCO3)c1 | -28 |
| Oc1ccccc1-c1nnc2n1N=C(c1ccc(-c3ccccc3)cc1)CS2 | 20.3 |
| CCCCOCCC1CCNCC1 | 10.8 |
| CCOC(CN(C)C)OCC | -18.2 |
| COc1ccc(N=C2c3cc([N+](=O)[O-])ccc3-c3c2cccc3[N+](=O)[O-])cc1 | -20.6 |
| C=CCSC(=S)Nc1nc2ccc(C)cc2s1 | 0.2 |
| NS(=O)(=O)c1ccc(Nc2c3ccccc3nc3cc(Cl)ccc23)cc1 | 3.3 |
| NC(=S)N/N=C1\C(=O)N(CCc2ccccc2)C(=O)C1C(=O)NCCc1ccccc1 (stereo not drawn) | 14.1 |
| O=S1(=O)OCCC1C(O)(c1ccccc1)c1ccccc1 (stereo not drawn) | -49.3 |
| CCN(CC)CC(C)(C)C=O | 4.3 |
| COC(=O)/C(=C/c1ccc(OC)cc1)C(C(=O)O)=C1CCCCC1 | 9.75 |
| CN(C)S(=O)(=O)c1ccc(CCc2ccc(S(=O)(=O)N(C)C)cc2)cc1 | 5.9 |

| SMILES | growth inhibition [%] |
| --- | --- |
| COC(=O)/C(C#N)=C(\C)CC(C)C | -3.65 |
| Nc1ccc2nc(-c3ccccc3)[nH]c2c1 | 1.55 |
| O=C(CN1C(=O)CC(NC(=O)OCc2ccccc2)C1=O)NCC(=O)Oc1ccc([N+](=O)[O-])cc1 (stereo not drawn) | 7.7 |
| CCn1c(C)[n+](CCCOS(=O)(=O)[O-])c2ccccc21 | 4.1 |
| CCCCCCCSc1nc2ccc(N=Cc3ccccc3O)cc2s1 | -3.25 |
| CC1=C(CCC(C)CO)OC2CC3C4CC=C5CC(O)CCC5(C)C4CCC3(C)C12 (stereo not drawn) | 9.95 |
| COc1ccc(Cl)cc1NC(=O)Oc1ccccc1C(N)=O | -12.8 |
| COC(=O)C(=O)[C@@H](O)[C@H](O)[C@@H](O)CO | 13.1 |
| O=C1C2CCCC2C1(c1ccccc1)c1ccccc1 (stereo not drawn) | -36.4 |
| C=C1C(=O)OC2CC(C)C3CC(OCCCl)OC(OCCCl)C3(C)CC12 (stereo not drawn) | 7.25 |
| CCC(O)C1CCCCC1O (stereo not drawn) | 15.7 |
| c1ccc(-c2nnc3nn4c(-c5ccccc5)cnnc4c3c2-c2ccccc2)cc1 | 1.4 |
| CCCCc1[nH]nc(-c2n[nH]c(CCCC)c2C)c1C | 7.95 |
| Cc1ccc(S(=O)(=O)OC(c2ccccc2)c2ccccc2)cc1 | -17.4 |
| S=C1NC=CC(S)N1 (stereo not drawn) | 10.3 |
| COc1cc(OC)c(NC(=O)C(Cl)(Cl)Cl)cc1Cl | -17.4 |
| CC(=O)OCC1OC(OC(C)=O)C(NC(=S)N(C)N=O)C(OC(C)=O)C1OC(C)=O (stereo not drawn) | 12.4 |
| CCOC1=C/C(=N\NC(N)=O)CCC1 | 27.8 |
| COc1cc2c(c(C3(O)C(=O)N(C)c4ccccc43)c1OC)OCO2 (stereo not drawn) | -53.1 |
| C=C(Cl)C(C)(Cl)CCC(Cl)C(C)(C)Cl (stereo not drawn) | 42.5 |
